# The list is not random: actives were taken first. Their share in the collection is about 3.5%.
# TEAD-YAP block = TEAD-YAP interaction inhibition | HEK-TIYL cells, TEAD-Gal4/YAP UAS-luciferase luminescence | inhibition, % at 9.12 µM | 1.4% of 640,000 active; in the data active = inhibition above about 32%;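 also: 0% = median of test compound wells and 100% = reference inhibitor wells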
# MITF inh = inhibitors of human MITF. AlphaScreen MITF homodimerization, bead proximity signal. 0.91% of 650,000 active. AID 1259374. inhibition, % at 2.6 µM. O75030; in the data active = inhibition above about 50%;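 also: 0% = vehicle wells with protein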
# Target sequence (O75030 whole entry, looked up): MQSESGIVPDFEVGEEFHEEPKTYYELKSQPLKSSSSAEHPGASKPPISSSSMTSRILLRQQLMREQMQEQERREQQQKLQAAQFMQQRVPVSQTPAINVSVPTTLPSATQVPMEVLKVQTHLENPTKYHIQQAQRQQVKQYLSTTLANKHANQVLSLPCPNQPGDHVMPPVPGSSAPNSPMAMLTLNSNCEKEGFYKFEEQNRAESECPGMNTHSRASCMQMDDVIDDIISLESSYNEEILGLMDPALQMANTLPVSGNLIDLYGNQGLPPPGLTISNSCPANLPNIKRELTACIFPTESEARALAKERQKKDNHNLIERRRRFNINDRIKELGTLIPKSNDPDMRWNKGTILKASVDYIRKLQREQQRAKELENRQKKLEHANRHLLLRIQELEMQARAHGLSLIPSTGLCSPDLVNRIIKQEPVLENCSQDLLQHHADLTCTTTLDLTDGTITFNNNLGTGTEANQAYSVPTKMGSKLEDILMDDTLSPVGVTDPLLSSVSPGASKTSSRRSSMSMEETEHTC
# FBW7 act = human FBW7 E3 ligase activation, primary screen. normalized activity (activation), % at 26.1 µM. 0.13% of 650,000 active. AID 1259310. AlphaScreen FBW7–phospho-cyclin E peptide binding, activator screen. Q969H0; in the data active = normalized activity above about 1.9%;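 also: purified mutant Fbw7 with reduced substrate affinity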
# GPR151 activ = human GPR151 activation | Q8TDV0 | PathHunter beta-arrestin GPR151 cells, luminescence | activation, % at 11.2 µM | 1% of 650,000 active | AID 1508602; in the data active = activation above about 4.9%;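 also: 0% = median of compound wells and 100% = cells with positive control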
# MITF inh conf = human MITF inhibition, confirmation; shares compounds with MITF inh; AlphaScreen MITF homodimerization, biotin/His-MITF beads; inhibition, % at 2.6 µM; 16% of 4,700 active; AID 1259372;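 active = inhibition above a cutoff derived from the DMSO control wells, cut at about 28% in these data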;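 also: 0% = MITF dimer wells with DMSO only; inhibitors lower the bead chemiluminescence by keeping MITF from dimerizing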
# AS interf DR = counter-screen: compounds optically interfering with AlphaScreen | AlphaScreen optical interference counterscreen, cell-free | shares compounds with MITF inh | 6% of 480 active | IC50, µM; call rule not given here
# AlphaScreen intf2 = AlphaScreen optical interference, counter-screen; shares compounds with MITF inh; LysRS AlphaScreen counterscreen, signal interference, triplicate; inhibition, % at 2.6 µM; 7.6% of 4,700 active; AID 1259376;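 active = inhibition above a cutoff derived from the DMSO control wells, cut at about 30% in these data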
# * = called active by the depositor; x = no result given.
SMILES,TEAD-YAP block,MITF inh,FBW7 act,GPR151 activ,MITF inh conf,AlphaScreen intf2,others
Cc1cc(OCC(=O)Nc2ccc3oc(-c4cccnc4)nc3c2)cc(C)c1Cl,-12,-5,0,-1,x,x,
COc1cc(/C=C/c2ccc(O)c(OC)c2)ccc1O,-54,0,0,0,x,x,
Cc1ccc(/C=C2/C(=N)N3C(=NC2=O)SN=C3S(C)(=O)=O)cc1,1,5,0,1,x,x,
C=CCOC(=O)COc1ccc2c(CC)cc(=O)oc2c1,-1,76*,0,-1,8,7,
COC1(OC)N=C(N)C2(C#N)C(c3ccc(F)cc3)C12C#N (stereo unspecified),-12,55*,0,0,-2,-4,
CSc1ccc(CN2CCN(CC3CC4C=CC3C4)CC2)cc1 (stereo unspecified),1,62*,0,0,-3,4,
CN(C)CCOCCOc1ccccc1-c1ccccc1,1,87*,0,1,41*,22,AS interf DR=>6.5
C=CCNC(=O)c1ccccc1NC(=O)C(C)N(c1ccc(C)cc1)S(C)(=O)=O (stereo unspecified),5,3,0,0,x,x,
c1ccc2c(c1)nc(NCc1ccncc1)c1nc3ccccc3n12,3,0,0,1,x,x,
CC(=O)Oc1cccc(C(=O)NCc2ccc(F)cc2)c1,5,6,0,0,x,x,
CCOC(=O)CSc1nc2ccccc2c(=O)n1CC1CCC(C(=O)NCCc2ccccc2)CC1 (stereo unspecified),-3,-1,0,0,x,x,
O=C(N/N=C/c1ccc([N+](=O)[O-])o1)c1ccccc1,-5,7,0,1,x,x,
CCN1CCN(C2CCN(Cc3cc(OC)ccc3OC)CC2)CC1,10,61*,0,0,-5,-6,
c1ccc(C2C3=C(CCCC3)SC3=C2CCCC3)cc1,7,70*,0,0,-1,-7,
Cc1cccc(Cl)c1OCCOCCNCCN,9,61*,0,1,12,13,
CCOC(=O)c1ccsc1NC(=O)c1ccc([N+](=O)[O-])s1,11,3,0,1,x,x,
CCOC(=O)c1ccoc1CN1CCN(C/C=C/c2ccccc2)CC1,-5,79*,0,-1,16,-1,
O=C(Nc1nncs1)c1ncoc1-c1cccs1,8,-16,0,-1,x,x,
O=C(NCC(c1cccs1)S(=O)(=O)c1ccc(Cl)cc1)c1ccco1 (stereo unspecified),-3,70*,2,2,59*,-15,AS interf DR=>6.6
c1cncc(CNc2nc(NCCN3CCOCC3)c3ncn(C4CCCCC4)c3n2)c1,9,11,0,1,x,x,
COc1cc(CN2CCN(Cc3ccco3)CC2)cc(OC)c1OC,4,71*,0,-1,-16,1,
CSc1ccc(CN2CCN(Cc3ccncc3)CC2)cc1,6,60*,0,0,3,-2,
CCOC(=O)CN1CCC(Cn2cnc3ccccc32)CC1,17,79*,0,0,7,17,
CCOC(=O)c1ccoc1CN1CCN(c2cccc(C)c2C)CC1,2,6,0,0,x,x,
COc1ccc(OC)c(C2C(C#N)=C(N)N(N(C)C)C3=C2C(=O)CC(C)(C)C3)c1 (stereo unspecified),6,6,0,0,x,x,
SMILES,TEAD-YAP block,MITF inh,FBW7 act,GPR151 activ,MITF inh conf,AlphaScreen intf2,others
COc1cc(CN2CCN(Cc3ccc(Br)cc3)CC2)cc(OC)c1OC,14,81*,0,-1,6,19,
O=Cc1cc(Cl)ccc1OCCCN1CCN(Cc2ccccc2)CC1,-4,57*,0,0,5,10,
N[C@H]1CCC[C@H](C(=O)Nc2cccc3c(=O)[nH]cnc23)C1,3,54*,0,0,26,11,
O=C(NC1CCN(Cc2ccccc2)CC1)c1ccc2nc3cc(Cl)ccc3c(=O)n2c1,-1,17,0,0,x,x,
CCOC(=O)C1=C(c2ccccc2)NC(=O)NC1c1ccccc1Br (stereo unspecified),-1,1,0,0,x,x,
COc1ccc(CCNc2cc(N3CCN(S(=O)(=O)c4ccc(OC)c(OC)c4)CC3)ccc2[N+](=O)[O-])cc1OC,-6,2,0,0,x,x,
O=C(Nc1ccc(F)cc1)N1CCN(Cc2nc3ccccc3n2Cc2ccccc2)CC1,-25,3,0,-1,x,x,
O=c1cc(-c2ccccn2)[nH][nH]1,-50,114*,-1,-3,110*,101*,
CCN(C(=O)c1cnc2n(c1=O)CCS2)c1ccccc1,-8,51*,0,3,7,9,
CCC(C)(C)NC(=O)C(c1ccco1)N(Cc1ccco1)C(=O)Cn1nnc2ccccc21 (stereo unspecified),6,6,0,-1,x,x,
COc1ccc2nc(NC(=O)c3sc4nc(C)[nH]c(=O)c4c3C)sc2c1,5,13,0,0,x,x,
O=C(CN1CCC(Cn2cnc3ccccc32)CC1)N1CCc2ccccc21,35*,81*,0,0,0,14,
CCc1ccc(CN2CCN(C3CCCC(C)C3)CC2)cc1 (stereo unspecified),-3,64*,0,-2,0,-1,
Cc1cc(C(=O)Nc2ccc3c(c2)OCO3)on1,-27,-7,0,0,x,x,
O=C(CC(NCc1ccccn1)C(=O)O)Nc1cccc(Cl)c1 (stereo unspecified),-8,112*,-1,-1,84*,100*,
COc1cc2c(cc1OC)C(C)N(C(=O)c1ccccc1Cl)CC2 (stereo unspecified),0,-7,0,0,x,x,
Cc1cc(NCc2nc3ccccc3[nH]2)nc(-c2ccccc2)n1,1,-6,0,0,x,x,
COc1ccc([N+](=O)[O-])cc1N(CC(=O)O)S(C)(=O)=O,2,59*,0,1,0,11,
CN(CC(=O)Nc1c2c(nc3c1CCC3)CCCC2)Cc1ccccc1,0,68*,0,-1,2,1,
COc1cc(CN2CCC(N3CCCC3)CC2)cc(OC)c1OC,3,58*,0,0,-6,-6,
CN1CC[C@H](Oc2cc(-c3cn[nH]c3)ccc2NC(=O)OCc2ccccc2)C1,9,53*,1,-1,57*,-5,AS interf DR=>6.5
COc1cc(OC)c(NS(=O)(=O)c2cc3c(cc2C)N(C)CCO3)cc1Cl,-4,4,0,3,x,x,
Cc1ccccc1-n1c(=O)c2ccccc2n(Cc2cc(=O)n3ccccc3n2)c1=O,-6,-9,0,-1,x,x,
c1ccc(Cn2nnc3c(NC4CCCCC4)ncnc32)cc1,-8,-6,0,-1,x,x,
CCCCNC(=S)NC(=O)c1ccccc1Cl,-31,0,0,-1,x,x,
CCOC1(OCC)N=C(N)C2(C#N)C(c3ccc(NC(C)=O)cc3)C12C#N (stereo unspecified),-1,55*,0,-1,4,2,
COc1ccc(-c2cnc(NCCCO)nc2)cc1,-14,4,0,-2,x,x,
